In PubChem BioAssay (NCATS):
Inconclusive results are not listed. The source made the active and inactive calls. The call rests on the fitted dose curve; in most records, active means well fitted cell-killing curve with a large enough effect; inconclusive means small, poorly fitted or top-dose-only effect, or effect the other way; inactive means flat fitted curve, though single readings scatter.

Columns and labels:
Test in all cases: Primary qHTS to identify gynecologic anti-cancer compounds using libraries of approved drugs and bioactive compounds (AID 1345084); further: nearly all actives have a fitted effect of over 55% in size
C33A = settings: Gynecologic cancer cell panel viability, ATPlite luminescence, 48 h; series mostly up to 57.5 µM
Procedure, shortened: (§1)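 Cells, 1,000 per well, were allowed to settle for 16 h at 37 C before compound addition. Five concentrations were tested for 48 h, and viability was read by ATPlite luminescence after 15 min at room temperature.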

CAOV3 = settings: Gynecologic cancer cell panel viability, ATPlite luminescence, 48 h; series mostly up to 57.5 µM
Procedure, shortened: as §1

CASKI = settings: Gynecologic cancer cell panel viability, ATPlite luminescence, 48 h; series mostly up to 57.5 µM
Procedure, shortened: as §1

Es-2 = settings: Gynecologic cancer cell panel viability, ATPlite luminescence, 48 h; series mostly up to 57.5 µM
Procedure, shortened: as §1

HeLa = settings: Gynecologic cancer cell panel viability, ATPlite luminescence, 48 h; series mostly up to 57.5 µM
Procedure, shortened: as §1

Hek293T = settings: Gynecologic cancer cell panel viability, ATPlite luminescence, 48 h, control line for the selectivity index; series mostly up to 57.5 µM
Procedure, shortened: as §1

JEG-3 = settings: Gynecologic cancer cell panel viability, ATPlite luminescence, 48 h; series mostly up to 57.5 µM
Procedure, shortened: as §1

OV90 = settings: Gynecologic cancer cell panel viability, ATPlite luminescence, 48 h; series mostly up to 57.5 µM
Procedure, shortened: as §1

PA-1 = settings: Gynecologic cancer cell panel viability, ATPlite luminescence, 48 h; series mostly up to 57.5 µM
Procedure, shortened: as §1

SKOV3 = settings: Gynecologic cancer cell panel viability, ATPlite luminescence, 48 h; series mostly up to 57.5 µM
Procedure, shortened: as §1

Tov-21-G = settings: Gynecologic cancer cell panel viability, ATPlite luminescence, 48 h; series mostly up to 57.5 µM
Procedure, shortened: as §1

Tov112D = settings: Gynecologic cancer cell panel viability, ATPlite luminescence, 48 h; series mostly up to 57.5 µM
Procedure, shortened: as §1
On the % scale 0 is the no-effect control and ±100 the full control effect; potency means the concentration at half of the fitted maximal effect.

C/C=C(\C)C(=O)O[C@@H]1CC2[C@@H](CC=C3C[C@@H](O[C@H]4C[C@H](OC)[C@H](O[C@H]5C[C@H](OC)[C@H](O[C@@H]6O[C@H](C)[C@@H](O[C@H]7C[C@H](OC)[C@H](O[C@@H]8O[C@H](CO)[C@@H](O)[C@H](O)[C@H]8O)[C@@H](C)O7)[C@H](OC)[C@H]6O)[C@@H](C)O5)[C@@H](C)O4)CC[C@@]32C)[C@@]2(O)CC[C@H](C(C)=O)[C@@]12C (stereo not given in full)
inactive: activity change, negative = cytotoxicity (C33A) 1.36% [at 6.55 µM] | activity change, negative = cytotoxicity (CAOV3) 9.95% [at 6.55 µM] | activity change, negative = cytotoxicity (CASKI) 2.06% [at 6.55 µM] | activity change, negative = cytotoxicity (Es-2) -1.14% [at 6.55 µM] | activity change, negative = cytotoxicity (HeLa) -0.318% [at 6.55 µM] | activity change, negative = cytotoxicity (Hek293T) -2.04% [at 6.55 µM] | activity change, negative = cytotoxicity (JEG-3) -4.6% [at 6.55 µM] | activity change, negative = cytotoxicity (OV90) -1.27% [at 6.55 µM] | activity change, negative = cytotoxicity (PA-1) -4.92% [at 6.55 µM] | activity change, negative = cytotoxicity (SKOV3) -3.56% [at 6.55 µM] | activity change, negative = cytotoxicity (Tov-21-G) -5.17% [at 6.55 µM] | activity change, negative = cytotoxicity (Tov112D) 5.73% [at 6.55 µM]

CC(NC(=O)C(O)C(C)C)C(=O)NC1C(=O)N(C)CCc2ccccc21 (stereo not given)
inactive: Potency (C33A) | Potency (CAOV3) | Potency (CASKI) | Potency (Es-2) | Potency (HeLa) | Potency (Hek293T) | Potency (JEG-3) | Potency (OV90) | Potency (PA-1) | Potency (SKOV3) | Potency (Tov-21-G) | Potency (Tov112D)

C=C(CO)C12OC1C1(C)C(=CC2=O)C(O)C(O)CC1C (stereo not given)
inactive: Potency (C33A) | Potency (CAOV3) | Potency (CASKI) | Potency (Es-2) | Potency (HeLa) | Potency (Hek293T) | Potency (JEG-3) | Potency (OV90) | Potency (PA-1) | Potency (SKOV3) | Potency (Tov-21-G) | Potency (Tov112D)

CC1COC2(OC3CC4C5CC(O[C@@H]6O[C@H](C)[C@@H](O[C@@H]7O[C@@H](C)[C@H](O)[C@@H](O)[C@H]7O)[C@H](O)[C@H]6O)C6CC(O)CCC6(C)C5CCC4(C)C3C2C)C(O)C1 (stereo not given in full)
inactive: Potency (C33A) | Potency (CAOV3) | Potency (CASKI) | Potency (Es-2) | Potency (HeLa) | Potency (Hek293T) | Potency (JEG-3) | Potency (OV90) | Potency (PA-1) | Potency (SKOV3) | Potency (Tov-21-G) | Potency (Tov112D)

CC1OC(OC2C(O)C(OC3CCC4(C)C(CCC5(C)C4CC=C4C6CC(C)(COC7OC(CO)C(O)C(O)C7O)CC(O)C6(C)CCC45C)C3(C)C)OC(C(=O)O)C2O)C(O)C(O)C1OC1OCC(O)C(O)C1O (stereo not given)
inactive: activity change, negative = cytotoxicity (C33A) 5.66% [at 11.6 µM] | activity change, negative = cytotoxicity (CAOV3) -0.364% [at 11.6 µM] | activity change, negative = cytotoxicity (CASKI) -2.68% [at 11.6 µM] | activity change, negative = cytotoxicity (Es-2) 8.83% [at 11.6 µM] | activity change, negative = cytotoxicity (HeLa) 12.4% [at 11.6 µM] | activity change, negative = cytotoxicity (Hek293T) 11.9% [at 11.6 µM] | activity change, negative = cytotoxicity (JEG-3) 10.4% [at 11.6 µM] | activity change, negative = cytotoxicity (OV90) 0.532% [at 11.6 µM] | activity change, negative = cytotoxicity (PA-1) 13.5% [at 11.6 µM] | activity change, negative = cytotoxicity (SKOV3) 37.6% [at 11.6 µM] | activity change, negative = cytotoxicity (Tov-21-G) 6.66% [at 11.6 µM] | activity change, negative = cytotoxicity (Tov112D) 7.29% [at 11.6 µM]

C[C@@H]1N[C@H]2N(C1=O)c1ccccc1[C@@]2(O)C[C@@H]1C(=O)N[C@@H](C)c2nc3ccccc3c(=O)n21
inactive: Potency (C33A) | Potency (CAOV3) | Potency (CASKI) | Potency (Es-2) | Potency (HeLa) | Potency (Hek293T) | Potency (JEG-3) | Potency (OV90) | Potency (PA-1) | Potency (SKOV3) | Potency (Tov-21-G) | Potency (Tov112D)

CC(C(O)/C=C/C(C)(C)O)C1CCC2(C)C3C(=O)C=C4C(CCC(O)C4(C)C)C3(C)CCC12C (stereo not given)
inactive: Potency (C33A) | Potency (CAOV3) | Potency (CASKI) | Potency (Es-2) | Potency (HeLa) | Potency (Hek293T) | Potency (JEG-3) | Potency (OV90) | Potency (PA-1) | Potency (SKOV3) | Potency (Tov-21-G) | Potency (Tov112D)

COc1cc2c(cc1O)[C@H](c1ccc(O[C@@H]3O[C@H](CO)[C@@H](O)[C@H](O)[C@H]3O)c(OC)c1)[C@@H](CO)[C@](O)(CO)C2
inactive: Potency (C33A) | Potency (CAOV3) | Potency (CASKI) | Potency (Es-2) | Potency (HeLa) | Potency (Hek293T) | Potency (JEG-3) | Potency (OV90) | Potency (PA-1) | Potency (SKOV3) | Potency (Tov-21-G) | Potency (Tov112D)

CC1OC(OC2CCC3(C)C(CCC4(C)C3CC=C3C5CC(C)(C)CCC5(C(=O)OC5OC(CO)C(O)C(O)C5O)CCC34C(=O)O)C2(C)C)C(O)C(O)C1O (stereo not given)
inactive: Potency (C33A) | Potency (CAOV3) | Potency (CASKI) | Potency (Es-2) | Potency (HeLa) | Potency (Hek293T) | Potency (JEG-3) | Potency (OV90) | Potency (PA-1) | Potency (SKOV3) | Potency (Tov-21-G) | Potency (Tov112D)

Nc1nc2c(c(=O)[nH]1)C[C@@H](CCc1ccc(C(=O)N[C@@H](CCC(=O)O)C(=O)O)cc1)CN2
inactive: Potency (CAOV3) | Potency (SKOV3)
active: Potency (C33A) 631 nM | Potency (CASKI) 282 nM | Potency (Es-2) 282 nM | Potency (HeLa) 282 nM | Potency (Hek293T) 316 nM | Potency (JEG-3) 10 µM | Potency (OV90) 501 nM | Potency (PA-1) 282 nM | Potency (Tov-21-G) 100 nM | Potency (Tov112D) 1.26 µM
